Screening results deposited in PubChem by National Center for Advancing Translational Sciences (NCATS).
Shown are actives, neighbours in structure and some others; about 19% of the full set was active somewhere.
ASM inhibitor: Inhibitors of Secretory Acid Sphingomyelinase (S-ASM): qHTS. Sphingomyelin phosphodiesterase (Homo sapiens), P17405. placental ASM, HMU-PC fluorogenic substrate, 60 min. Potency, µM (series often up to 57.5 µM), usual class: inhibitors. 0.006% of 340,000 active
Target sequence (P17405 47-631 limits assumed): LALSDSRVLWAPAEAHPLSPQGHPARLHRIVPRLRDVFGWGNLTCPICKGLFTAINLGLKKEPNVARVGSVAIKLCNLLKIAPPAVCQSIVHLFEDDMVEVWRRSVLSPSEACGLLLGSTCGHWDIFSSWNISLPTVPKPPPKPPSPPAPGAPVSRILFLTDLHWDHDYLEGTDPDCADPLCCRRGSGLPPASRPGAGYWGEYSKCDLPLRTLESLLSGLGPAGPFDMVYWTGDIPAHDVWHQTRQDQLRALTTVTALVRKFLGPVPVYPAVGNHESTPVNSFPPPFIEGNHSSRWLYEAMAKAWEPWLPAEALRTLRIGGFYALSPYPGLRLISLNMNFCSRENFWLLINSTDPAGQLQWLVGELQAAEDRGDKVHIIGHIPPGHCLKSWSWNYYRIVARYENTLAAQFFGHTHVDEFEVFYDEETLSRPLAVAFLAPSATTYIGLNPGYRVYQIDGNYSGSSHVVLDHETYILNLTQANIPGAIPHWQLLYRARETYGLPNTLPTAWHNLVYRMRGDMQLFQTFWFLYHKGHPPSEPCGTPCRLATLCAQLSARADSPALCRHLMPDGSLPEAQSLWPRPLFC
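HMU-PC0 cleavage (9 uM final) by human placental ASM, 60 min at 37 °C following 10 min compound exposure at RT; stopped at pH 10, fluorescence Ex 386/Em 447 nm.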
IL1B secr inh: qHTS for Inhibitors of Inflammasome Signaling: IL-1-beta AlphaLISA Primary Screen; THP-1 LPS/ATP IL-1B secretion, AlphaLISA, 16 h; stronger effect = lower value; 4.7% of 360,000 active; activity change, % at 57.5 µM; in the data active means activity change below about -50%; inconclusive means mostly about -30% to -49%
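THP-1 cells pretreated 1 hr with compounds (up to 57.5 uM final), then stimulated with LPS (250 ng/mL final) plus ATP (1.25 mM final); secreted IL-1B measured by AlphaLISA after 16 hr, decreased signal indicating inhibition.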
DT40 TDP1 CPT: qHTS for Inhibitors of human tyrosyl-DNA phosphodiesterase 1 (TDP1): qHTS in cells in presence of CPT. chicken DT40 Tdp1-/-;hTDP1 cells + 20 nM CPT, ATP luminescence, 48 h. Potency, µM (top dose mostly 46.2 µM), usual class: inhibitors. 12% of 420,000 active; further: nearly all actives have a fitted effect of over 55% in size
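Chicken DT40 Tdp1-/- cells complemented with human TDP1, 400 cells/well, exposed to compounds plus 20 nM camptothecin for at least 48 h at 37 C; viability read as ATP content by CellTiter-Glo luminescence.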
HepG2 tox: qHTS for Inhibitors of TGF-b: Cytotox Counterscreen; 0.76% of 410,000 active; HepG2 CAGA-GFP viability, ATP luminescence, 18 h; Potency, µM (highest dose often 46.1 µM), actives largely listed as cytotoxic
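CellTiter-Glo luminescence gave cytotoxicity after 18 hours at 37 degrees C. The cells were HepG2 CAGA-GFP in 1% FBS DMEM, stimulated with 500 pg/mL TGF-beta after compound addition. %Activity was normalised to no-cell wells (complete cell-killing) and DMSO (no toxicity), and curves were fitted and classified.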
DT40 TDP1 no CPT: qHTS for Inhibitors of human tyrosyl-DNA phosphodiesterase 1 (TDP1): qHTS in cells in absence of CPT. Potency, µM (doses to about 46.2 µM), actives largely listed as inhibitors. 15% of 420,000 active. DT40 Tdp1-/- hTDP1 cells, no CPT, ATP luminescence, 48 h; further: nearly all actives have a fitted effect of over 55% in size
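Chicken DT40 Tdp1-/- cells stably complemented with human TDP1 were seeded at 400 cells/well with DMSO in place of 20 nM camptothecin. After compound pinning, cells grew at least 48 hr at 37 °C; viability read by CellTiter-Glo luminescence.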
TGFb SMAD3 inh: qHTS for Inhibitors of TGF-b | HepG2 CAGA-GFP TGF-b/SMAD3 reporter, GFP fluorescence, 18 h; TGF-beta stimulated, 500 pg/mL final | Potency, µM (titrated, usually from 46.1 µM), most hits filed as inhibitors | 1.2% of 410,000 active | AID 588855, 2011; further: nearly all actives have a fitted effect of over 65% in size
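First, reporter cells (HEPG2 CAGA-GFP) rested 2 h at 37 degrees C. Next, compounds were pinned in and TGF-beta added to 500 pg/mL final. After 18 h, GFP was imaged per cell and summed per well.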
Numbers stand for hits; - = inactive; ? = inconclusive; . = not tested or not shown; [ ] = another dose, or the depositor's remark. Unless noted, the call rests on the fitted dose curve; in most records, active means well fitted curve in the direction sought with a large enough effect; inconclusive means small, poorly fitted or top-dose-only effect, or another doubt; inactive means no such curve, though single readings can be large; an effect the other way counts as inactive or inconclusive.

SMILES | ASM inhibitor | IL1B secr inh | DT40 TDP1 CPT | HepG2 tox | DT40 TDP1 no CPT | TGFb SMAD3 inh
COc1ccc(/C=C\c2nc(=O)c3ccccc3o2)cc1 | - | - | ? | - | 7.31µM | -
O=C(c1ccco1)N(Cc1cc2cc3c(cc2nc1N1CCOCC1)CCC3)CC1CCCO1 (stereo unspecified) | . | . | -[9.04 µM] | . | - | .
O=C(NCc1ccc2c(c1)OCO2)C1CC(c2ccc(Cl)cc2)=NO1 (stereo unspecified) | - | - | - | - | - | -
C[C@@]12CCC3[C@@](CCC4[C@@]3(C)CCC[C@@]4(C)C(=O)Nc3ccc(Cl)cc3)(CC1=O)C2 (stereo partly specified) | - | - | ? | - | ? | -
Cn1cc(Br)c(C(=O)NN2C(=O)C3C(C2=O)C2C=CC3C23CC3)n1 (stereo unspecified) | - | - | - | - | - | -
Cc1ccc(NCC(=O)Nc2cccc(S(=O)(=O)N(C)C)c2)cc1S(=O)(=O)N1CCCCCC1 | - | ? | 8.2µM | - | 7.3µM | ?
CN(Cc1ccccc1)S(=O)(=O)c1ccc(Cl)c(C(=O)N2CCC(C(N)=O)CC2)c1 | - | - | 23µM | - | 10µM | -
C=C1NN(Cc2ccccc2)C(=O)N1c1ccc(OCc2ccccc2)cc1 | . | . | 11µM | - | 11µM | -
CN(C(=O)COC(=O)c1cc(NS(=O)(=O)c2cc([N+](=O)[O-])ccc2Cl)ccc1O)C1CCCCC1 | - | -81 | - | - | - | ?
Cc1ccc2c(C)c(C(=O)N3CCCCC3CO)oc2c1C (stereo unspecified) | - | - | 18.4µM | - | 13µM | -
O=C(NCCN1CCC(n2c(=O)[nH]c3ccccc32)CC1)c1ccc(Cl)c(Cl)c1 | . | . | ? | . | 18µM | .
COc1ccc2cc3c(N)nn(C(=O)c4ccc(Cl)c([N+](=O)[O-])c4)c3nc2c1 | - | - | ? | - | ? | -
CCN(CC(=O)NCCc1ccc(F)cc1)Cc1nc2ccccc2c(=O)[nH]1 | - | - | ? | - | - | -
CC1CC2(CCCCC2)Nc2c1ccc1ccccc21 (stereo unspecified) | - | - | ? | - | 10µM | -
Cc1cc(C)n(-c2nc(C)c(C)c(=O)n2CC(=O)Nc2ccc(OC(F)(F)F)cc2)n1 | . | . | 15µM | - | 18µM | -
CC(C)C(=O)N1CCN(c2nc(-c3ccccc3)c3c(c2C#N)CCCC3)CC1 | - | -57 | ? | - | ? | ?
COc1ccc(CCNC(=O)COc2ccc(N(C)S(=O)(=O)c3ccc(C)cc3)cc2)cc1 | - | - | ? | - | ? | ?
COc1cccc(C(=O)Nc2nc(C)cs2)c1 | - | - | - | - | - | -
Cc1ccc(C)c(N2CCN(C(=O)Cn3cccc3)CC2)c1 | - | - | ? | - | - | -
CCN(CC(=O)NCc1ccc(Cl)cc1)C(=O)CCc1ccccc1O | - | ? | - | - | - | -
CC(Oc1ccc(C(C)(C)C)cc1)C(=O)NC1CC(C)(C)NC(C)(C)C1 (stereo unspecified) | - | - | - | - | ? | -
CCC(SC1=NCCS1)C(=O)Nc1ccc(S(N)(=O)=O)cc1 (stereo unspecified) | - | - | - | - | - | -
O=C(C1=C[C@H](C2CCCCC2)C[C@H](OCCCCO)O1)N1CCN(Cc2ccccc2)CC1 | - | - | 21µM | - | ? | ?
O=C(Nc1ccccc1Cl)N1CCN(c2ccc3nnc(-c4ccc(F)cc4)n3n2)CC1 | - | - | 18µM | - | 16µM | ?
CCC(C)NC(=O)c1cn(CC)c2ccc(S(=O)(=O)N3CCCCCC3)cc2c1=O (stereo unspecified) | - | ? | - | - | ? | -
SMILES | ASM inhibitor | IL1B secr inh | DT40 TDP1 CPT | HepG2 tox | DT40 TDP1 no CPT | TGFb SMAD3 inh
Cc1ccc(C(=O)NC2(C(F)(F)F)N=C(c3ccccc3)N(Cc3ccccc3)C2=O)cc1 (stereo unspecified) | . | . | ? | - | 26µM | -
Cc1cc(-c2ccnc(-n3ncc(C(=O)NCC4COCCO4)c3C3CC3)n2)c(C)s1 (stereo unspecified) | . | . | 9.2µM | . | 6.5µM | .
CNC(=O)C1(C)CCN1C(=O)c1ccccc1CCc1ccccc1 (stereo unspecified) | . | - | - | - | - | -
COCC(=O)Nc1cc(C(=O)N2CCN(c3ccccc3)C(=O)C2)cc2nc(-c3ccccc3)n(C)c12 | . | . | - | . | - | .
Cc1cc(C(=O)CSc2ncn[nH]2)c(C)n1-c1cccc(S(=O)(=O)N2CCOCC2)c1 | - | - | ? | - | 18.4µM | -
COc1ccc2c(c1)c(/C=N/Nc1nc3ccccc3[nH]1)c(C)n2C | - | -97.7 | 20.6µM | - | ? | ?
Cc1cc(-c2nnc(CSc3nnc(NC(=O)c4ccc(C(C)(C)C)cc4)s3)o2)ccc1[N+](=O)[O-] | - | - | ? | - | 21µM | -
Nc1ccn([C@H]2CC[C@@H](CO)O2)c(=O)n1 | - | - | 7.5µM | - | 10.6µM | -
COc1ccc(S(=O)(=O)N2CCOCC2)cc1NC(=O)c1cc(C)oc1C | - | - | - | - | - | -
CCOC(=O)C(=O)N(C)c1c(CC)nc2c(OCc3cccc(Cl)c3)cccn12 | . | - | 16µM | - | ? | -
COc1ccc(F)cc1-c1cc(C(=O)NCc2ccc(F)cc2)[nH]n1 | . | - | ? | - | - | -
Cc1cc(C)c2oc(C(=O)Nc3c(C(=O)c4ccccc4)oc4ccccc34)cc(=O)c2c1 | . | . | - | - | - | -
O=C(Nc1cccc(Cl)c1Cl)c1ccc2c(c1)N(Cc1cccc(Cl)c1)C(=O)c1ccccc1S2(=O)=O | . | . | . | - | . | -
CCOC(=O)C1=C(NC#N)OC(C)=C(C)C1c1ccc(O)cc1 (stereo unspecified) | - | - | 23.1µM | - | 20.6µM | -
Cc1cccc(NC(=O)/C(C#N)=C/c2ccco2)c1 | . | . | ? | - | ? | -
